This passage reports max response, outcome and Potency results from PubChem BioAssay (NCATS).

The subject of one assay is CRL-7250. The assay can be described thus: Cytotoxic Profiling of Annotated Libraries Using Quantitative High-Throughput Screening (AID 1296008). Also: potency is read from the fitted curve at half-maximal effect. As to max response: % is scaled to controls: 0 for no effect and ±100 for the full control effect. Conditions: Five cell lines viability, CellTiter-Glo ATP luminescence, 48-72 h; max response: stronger effect = lower value. The procedure, abridged:
(§1)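 Cytotoxicity was measured as CellTiter-Glo ATP luminescence, read after 10 min at room temperature. Compound treatment of the cells lasted 48 or 72 hr at 37 degrees Celsius in a qHTS format.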

The test system of another assay is HEK293. The description is as above. Conditions: Five cell lines viability, CellTiter-Glo ATP luminescence, 48-72 h; max response: stronger effect = lower value. The procedure, abridged: as §1
(In general: In ATP-based viability assays light output follows the ATP content of the culture.)

For assay [1], the system named is HaCat. The assay is described as above. Conditions: Five cell lines viability, CellTiter-Glo ATP luminescence, 48-72 h; max response: stronger effect = lower value. Summed up: as §1
In a further assay the test system is NIH3T3. The assay is described as above. Conditions: Five cell lines viability, CellTiter-Glo ATP luminescence, 48-72 h; max response: stronger effect = lower value. The procedure, abridged: as §1
For assay [2], the system named is HACAT. The assay can be described thus: qHTS assay to identify novel small-molecules to repurpose for Merkel cell carcinoma treatment (AID 1296009). Conditions: MCC and control cell lines, CellTiter-Glo viability, 72 h; at 44.8 µM (top of the series) unless noted. Summed up:
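72 hr, 37 degree celsius; NPC 8-pt / MIPE 11-pt dose response; compound pinned in DMSO; CellTiter-Glo, 10 min RT, luminescence; normalized to no-cell and DMSO controls.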

Results filed as inconclusive are left out. A number with no mark means an inactive call. Activity calls are given as the source filed them. Calls follow the shape of the dose curve; as a rule, active = well fitted inhibition curve with a large enough effect; inconclusive = small, poorly fitted or top-dose-only effect; inactive = flat fitted curve, though single readings scatter.
Also: nearly all actives have a fitted effect of over 60% in size.

Turning to `CCOc1c(N2CCOCC2)cnn(C)c1=O`, the values for the max response in the assay with CRL-7250, in the assay on HaCat [1] and with NIH3T3 were -1.71%, -2.94% and -0.145%, respectively. Moreover, the call with HEK293 was inactive.

For `CCOC(=O)CN1CCCC1=O`, the max response in the assay on CRL-7250 is 1.6%; in the assay on HEK293 it was -12.9%; with HaCat [1] it was -7.15%. The result in the assay with NIH3T3 was inactive.

In the case of `COc1cc(/C=C/C(N)=O)cc(OC)c1OC`, the molecule was called inactive in the assay on CRL-7250, with HEK293 and in the assay on NIH3T3. Besides, the max response in the assay on HaCat [1] is 2.61%.

Turning to `C[C@H]1C[C@H](O)c2ccsc2S1(=O)=O`, the max response in the assay with CRL-7250 is -0.46%; in the assay with HEK293 it was 3.47%; in the assay with HaCat [1] it was 2.62%; with NIH3T3, 1.66%.

Consider `CC(=O)O[C@H]1CC[C@@]2(C)C(=CC[C@@H]3[C@@H]2CC[C@]2(C)C(C(C)=O)=CC[C@@H]32)C1`, for which the max response with CRL-7250 was -17.3%; with HEK293, -0.38%; in the assay on HaCat [1] it was -12.2%; in the assay with NIH3T3 it was -1.15%.

With `O=C(O)C(=O)Nc1cccc(-c2nn[nH]n2)c1`, the max response in the assay on CRL-7250 was -0.0138%; in the assay on HaCat [1] it was -5.35%. The outcome in the assay with HEK293 and in the assay with NIH3T3 was inactive.

Consider `Cc1onc(-c2c(Cl)cccc2Cl)c1C(=O)Cl`, for which the outcome in the assay on CRL-7250 was inactive. Also, the values for the max response in the assay with HEK293, with HaCat [1] and in the assay with NIH3T3 were -4.58%, -4.26% and -2.46%, respectively.

Take `CC(C)C(=O)Nc1cccc(C2CN3CCSC3=N2)c1` (stereo not drawn): the max response with CRL-7250 was -9.12%; in the assay with HEK293, -1.66%; in the assay on HaCat [1] it was -7.7%; in the assay with NIH3T3 it was -0.0334%.

With `CCCCCCn1c(=O)c2c(ncn2C)n(C)c1=O`, the result with CRL-7250, with HaCat [1] and with HACAT [2] was inactive. For the same molecule, the max response in the assay with HEK293 is -1.62%; with NIH3T3, 1.26%.

For `O=[N+]([O-])c1cncn1CCN1CCOCC1`, in the assay on CRL-7250, the molecule was called inactive. In addition, the max response is 3.5% with HEK293, -14.4% in the assay with HaCat [1] and 2.27% in the assay on NIH3T3.

With `CN1CC(=O)N2[C@H](c3ccc4c(c3)OCO4)c3[nH]c4ccccc4c3C[C@@H]2C1=O`, the max response in the assay with CRL-7250 was 3.82%; with HEK293, -4.29%; in the assay on NIH3T3 it was 3.47%. The molecule was called inactive with HaCat [1] and in the assay with HACAT [2].

For the molecule `CCOc1ccccc1OCC1CNCCO1` (stereo not drawn), the results for the max response in the assay with CRL-7250 and in the assay on HaCat [1] were -6.41% and 0.667%, respectively. Also, the molecule was classed as inactive in the assay with HEK293 and in the assay on NIH3T3.

As to `CCOC(=O)Oc1ccc(CCNC(=O)[C@H](CCSC)NC(C)=O)cc1OC(=O)OCC`, the call in the assay on CRL-7250 and with NIH3T3 was inactive. Further, the values for the max response in the assay with HEK293 and in the assay with HaCat [1] were -13% and -20.7%, respectively.

For the molecule `CNC(=O)c1c(I)c(NC(C)=O)c(I)c(C(=O)O)c1I`, the max response in the assay with CRL-7250 is -1.99%; with HEK293, -7.17%; in the assay with NIH3T3, 0.318%. Further, the outcome in the assay with HaCat [1] and in the assay with HACAT [2] was inactive.

In the case of `CC1(C)O[C@@H]2C[C@H]3[C@@H]4CCC5=CC(=O)C=C[C@]5(C)[C@@]4(F)[C@@H](O)C[C@]3(C)[C@]2(C(=O)CO)O1`, the max response was -0.473% in the assay on CRL-7250, -6.9% with HEK293, -7.17% in the assay with HaCat [1] and -1.75% with NIH3T3.

With `CSCC[C@H](NC(=O)[C@H](Cc1c[nH]c2ccccc12)NC(=O)CCNC(=O)OC(C)(C)C)C(=O)N[C@@H](CC(=O)O)C(=O)N[C@@H](Cc1ccccc1)C(N)=O`, the max response in the assay with CRL-7250 was 0.728%; with HEK293, 0.664%; in the assay on HaCat [1], -2.67%. In the assay on NIH3T3, the call was inactive.

In the case of `COc1cc(S(N)(=O)=O)cc(C(=O)O)c1OC`, the results for the max response in the assay on CRL-7250, in the assay with HEK293 and with HaCat [1] were 3.62%, -2.74% and 2%, respectively. The outcome with NIH3T3 was inactive.

`CN1Cc2cc(C(=O)N3CCC(C4CCNCC4)CC3)ccc2NC(CC(=O)O)C1=O` (stereo not drawn): the max response in the assay on CRL-7250 was 0.285%; in the assay on HEK293, -6.55%; in the assay on HaCat [1], -7.2%; in the assay on NIH3T3 it was -2.76%.

As for `CCOC(=O)C(=O)CCCCCCl`, the molecule was called inactive in the assay with CRL-7250 and in the assay with NIH3T3. In addition, the max response in the assay on HEK293 is -7.06%; in the assay on HaCat [1], -12.5%.

`O=C(O)CCCC[P+](c1ccccc1)(c1ccccc1)c1ccccc1`: the max response was 1.78% with CRL-7250 and 3.89% in the assay on NIH3T3. Also, the result in the assay on HEK293, in the assay with HaCat [1] and with HACAT [2] was inactive.

On to `Cc1[nH]cnc1-c1ccc(Cl)cc1`, for which the call in the assay on CRL-7250, with HEK293 and with NIH3T3 was inactive. The max response with HaCat [1] was -6.75%.

Take `CN(C)CCCOC1(Cc2ccccc2)CCCCCC1`: the molecule was called inactive in the assay with CRL-7250 and with HEK293. The max response in the assay on HaCat [1] is -13.3%; with NIH3T3 it was 0.545%.

As to `Cn1c(=O)c2c(ncn2CC(=O)O)n(C)c1=O`, the max response with CRL-7250 was -0.788%; in the assay with HEK293, -8.26%; in the assay with HaCat [1], -42.3%. Besides, in the assay on NIH3T3, the result was inactive.

Turning to `CC1(C)O[C@@H]2C[C@H]3[C@@H]4C[C@H](F)C5=CC(=O)C=C[C@]5(C)[C@@]4(F)[C@@H](O)C[C@]3(C)[C@]2(C(=O)CO)O1`, the max response with CRL-7250 was -4.6%; with HEK293, 1.46%; in the assay on HaCat [1], 1.62%; in the assay with NIH3T3, -12.6%.

In the case of `CCCCCCCCCCCC[N+](C)(C)Cc1ccccc1`, the Potency was 4.22 µM (active) in the assay on CRL-7250, 0.841 µM (active) in the assay with HEK293, 4.73 µM (active) with HaCat [1] and 6.68 µM (active) in the assay with NIH3T3.

Regarding `CC(C)NC(=O)c1ccc(C=O)cc1`, the max response with CRL-7250 was -4.83%; with NIH3T3, 3.81%. Further, the outcome in the assay on HEK293, in the assay with HaCat [1] and with HACAT [2] was inactive.

With `CNC[C@H](O)[C@@H](O)[C@H](O)[C@H](O)CO`, the max response in the assay on CRL-7250 is -2.73%; with HEK293, -0.47%; in the assay on HaCat [1], -3.04%; with NIH3T3, 1.64%.
